# Results: the supplement of paper PMC8728848
# Shown is part of a subset that was picked to be rich in the strongest signals.
# Tests used:
# Experiment in all cases: glycan array binding signal (z-score within array); higher = stronger binding
# Conditions in all cases: glycan notation: IUPAC condensed, linker removed
# [1] = biological target: Gal(b1-4)GlcNAc(b1-3)Gal(b1-4)GlcNAc(b1-3)Gal(b1-4)GlcNAc(b1-3)Gal(b1-4)GlcNAc(b1-3)Gal(b1-4)GlcNAc(b1-3)Gal(b1-4)GlcNAc(b1-2)Man(a1-3)[Gal(b1-4)GlcNAc(b1-3)Gal(b1-4)GlcNAc(b1-3)Gal(b1-4)GlcNAc(b1-3)Gal(b1-4)GlcNAc(b1-3)Gal(b1-4)GlcNAc(b1-3)Gal(b1-4)GlcNAc(b1-2)Man(a1-6)]Man(b1-4)GlcNAc(b1-4)GlcNAc
# How it was run: (§1)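 Columns mapping to the same glycan were averaged after glycan names were converted to IUPAC-condensed notation. The data come from 3228 arrays in the Consortium for Functional Glycomics database, limited to those with an available protein sequence. Binding is reported as a within-array Z-score averaged across arrays of one protein sequence and across linkers.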
# [2] = biological target: Gal(b1-4)GlcNAc(b1-3)Gal(b1-4)GlcNAc(b1-3)[Gal(b1-4)GlcNAc(b1-3)Gal(b1-4)GlcNAc(b1-6)]GalNAc
# How it was run: as §1
# [3] = biological target: Gal(b1-4)GlcNAc(b1-6)GalNAc
# How it was run: as §1
# [4] = biological target: Gal3S(b1-4)Glc6S
# How it was run: as §1
# [5] = biological target: Gal3S(b1-4)[Fuc(a1-3)]Glc6S
# How it was run: as §1
# [6] = biological target: Gal6S(b1-4)Glc
# How it was run: as §1
# [7] = biological target: GalNAc(b1-4)GlcNAc(b1-2)Man(a1-3)[GalNAc(b1-4)GlcNAc(b1-2)Man(a1-6)]Man(b1-4)GlcNAc(b1-4)GlcNAc
# How it was run: as §1
# [8] = biological target: GlcNAc(b1-3)Gal(b1-4)GlcNAc
# How it was run: as §1
# [9] = biological target: GlcNAc(b1-3)Gal(b1-4)GlcNAc(b1-3)Gal(b1-4)GlcNAc
# How it was run: as §1
# [10] = biological target: GlcNAc(b1-3)Gal(b1-4)GlcNAc(b1-3)Gal(b1-4)GlcNAc(b1-3)Gal(b1-4)GlcNAc(b1-3)Gal(b1-4)GlcNAc(b1-2)Man(a1-3)[GlcNAc(b1-3)Gal(b1-4)GlcNAc(b1-3)Gal(b1-4)GlcNAc(b1-3)Gal(b1-4)GlcNAc(b1-3)Gal(b1-4)GlcNAc(b1-2)Man(a1-6)]Man(b1-4)GlcNAc(b1-4)[Fuc(a1-6)]GlcNAc
# How it was run: as §1
# [11] = biological target: GlcNAc(b1-3)Gal(b1-4)GlcNAc(b1-3)Gal(b1-4)GlcNAc(b1-3)GalNAc
# How it was run: as §1
# [12] = biological target: GlcNAc(b1-4)GlcNAc(b1-4)GlcNAc(b1-4)GlcNAc(b1-4)GlcNAc
# How it was run: as §1
# [13] = biological target: Man(a1-6)Man
# How it was run: as §1
# [14] = biological target: Neu5Ac(a2-3)Gal(b1-3)GlcNAc(b1-2)Man(a1-3)[Neu5Ac(a2-3)Gal(b1-3)GlcNAc(b1-2)Man(a1-6)]Man(b1-4)GlcNAc(b1-4)GlcNAc
# How it was run: as §1
# [15] = biological target: Neu5Ac(a2-3)Gal(b1-4)GlcNAc
# How it was run: as §1
# [16] = biological target: Neu5Ac(a2-3)Gal(b1-4)GlcNAc(b1-3)Gal(b1-4)[Fuc(a1-3)]GlcNAc
# How it was run: as §1
# [17] = biological target: Neu5Ac(a2-3)Gal(b1-4)GlcNAc(b1-3)GalNAc
# How it was run: as §1
# [18] = biological target: Neu5Ac(a2-6)Gal
# How it was run: as §1
# [19] = biological target: Neu5Ac(a2-6)Gal(b1-4)GlcNAc(b1-2)Man
# How it was run: as §1
# [20] = biological target: Neu5Ac(a2-6)Gal(b1-4)GlcNAc(b1-2)[Neu5Ac(a2-6)Gal(b1-4)GlcNAc(b1-4)]Man(a1-3)[GlcNAc(b1-4)][Neu5Ac(a2-6)Gal(b1-4)GlcNAc(b1-2)[Neu5Ac(a2-6)Gal(b1-4)GlcNAc(b1-6)]Man(a1-6)]Man(b1-4)GlcNAc(b1-4)GlcNAc
# How it was run: as §1
# [21] = biological target: Neu5Ac(a2-6)GlcNAc(b1-4)GlcNAc(b1-4)GlcNAc
# How it was run: as §1
# [22] = biological target: Neu5Ac(a2-8)Neu5Ac(a2-3)Gal(b1-3)GalNAc(b1-4)[Neu5Ac(a2-3)]Gal(b1-4)Glc
# How it was run: as §1
# [23] = biological target: Neu5Ac(a2-8)Neu5Ac(a2-8)Neu5Ac(a2-3)[Gal(b1-3)GalNAc(b1-4)]Gal(b1-4)Glc
# How it was run: as §1
# [24] = biological target: Neu5Gc(a2-3)Gal(b1-3)[Fuc(a1-4)]GlcNAc
# How it was run: as §1
binder,measurement,setting,value
"Gal 8 (Mus musculus), Q9JL15 (protein) MGGSHHHHHHGMASMLSLNNLQNIIYNPIIPYVGTITEQLKPGSLIVIRGHVPKDSERFQVDFQLGNSLKPRADVAFHFNPRFKRSSCIVCNTLTQEKWGWEEITYDMPFRKEKSFEIVFMVLKNKFQVAVNGRHVLLYAHRISPEQIDTVGIYGKVNIHSIGFRFSSASALPHTLGDLQSMETSALGLTQINRENIQKPGKLQLSLPFEARLNASMGPGRTVVIKGEVNTNARSFNVDLVAGKTRDIALHLNPRLNVKAFVRNSFLQDAWGEEERNITCFPFSSGMYFEMIIYCDVREFKVAINGVHSLEYKHRFKDLSSIDTLSVDGDIRLLDVRSW",glycan array binding signal (z-score),[1],3.5
same,glycan array binding signal (z-score),[2],-0.063
same,glycan array binding signal (z-score),[3],-0.214
same,glycan array binding signal (z-score),[4],0.566
same,glycan array binding signal (z-score),[5],-0.498
same,glycan array binding signal (z-score),[6],-0.532
same,glycan array binding signal (z-score),[7],-0.195
same,glycan array binding signal (z-score),[8],-0.163
same,glycan array binding signal (z-score),[9],1.11
same,glycan array binding signal (z-score),[10],3.01
same,glycan array binding signal (z-score),[11],0.651
same,glycan array binding signal (z-score),[12],-0.54
same,glycan array binding signal (z-score),[13],-0.51
same,glycan array binding signal (z-score),[14],-0.466
same,glycan array binding signal (z-score),[15],-0.517
same,glycan array binding signal (z-score),[16],-0.215
same,glycan array binding signal (z-score),[17],-0.525
same,glycan array binding signal (z-score),[18],-0.511
same,glycan array binding signal (z-score),[19],-0.548
same,glycan array binding signal (z-score),[20],-0.602
same,glycan array binding signal (z-score),[21],-0.545
same,glycan array binding signal (z-score),[22],0.316
same,glycan array binding signal (z-score),[23],-0.539
same,glycan array binding signal (z-score),[24],-0.514
